# PI5P4K alpha inh = inhibitors of human PI5P4K alpha; P48426; PI5P4Kalpha enzyme, ADP-Glo luminescence, 60 min; active compounds read low; max response, %; 1.2% of 330,000 active; AID 652105; active = max response of -50% or lower; inconclusive = between -30% and -50%; inactive = -30% or higher; also: value at the top dose of about 77 µM; % is scaled to controls: 0 for no effect and ±100 for the full control effect
#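 Quantitative HTS of the MLSMR library against PI5P4Kalpha with substrate. ATP added last at 5 microM final; room temperature, 60 minutes. Remaining ATP depleted, ADP converted and read as luminescence.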
# Pol eta inh = DNA polymerase eta (human) inhibition; Q9Y253; recombinant Pol eta, fluorescent DNA replication assay; Potency, µM (titrated, usually from 114 µM), without a hit: at the top dose activity change, negative = inhibition, most hits filed as inhibitors; 1.2% of 390,000 active; also: potency is read from the fitted curve at half-maximal effect; % is scaled to controls: 0 for no effect and ±100 for the full control effect
#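 Pol eta (10 nM) was preincubated with compounds for 15 min at room temperature, after which fluorescent replication substrate (50 nM final) was added to start the reaction. Fluorescence was read kinetically at 0 and 10 min.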
# PI4K2A block = PI4K2A (human) kinase inhibition. 0.13% of 420,000 active. activity change, negative = inhibition, % at 76.9 µM. Q9BTU6. purified PI4K2A, ADP-Glo luminescence, 1 h; active compounds read low; in the data active = activity change below about -50%; inconclusive = mostly about -30% to -49%;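 also: -100% = wells without enzyme as full effect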
#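 ADP-Glo luminescence measured ADP generated by PI4K2A enzyme (4 ug/mL before mixing) with 1.2 mM PI substrate (pre-mix) and 300 microM ATP (pre-mix). Tris pH7.5 buffer with MgCl2, Triton X-100; 1 h reaction at ambient temperature.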
# Pol kappa inh = DNA polymerase kappa (human) inhibition; purified Pol kappa, fluorescent DNA synthesis assay, 10 min; Potency, µM (highest dose often 107 µM), without a hit: at the highest dose activity, negative = inhibition, usual class: inhibitors; 0.53% of 400,000 active; Q9UBT6; also: potency is read from the fitted curve at half-maximal effect; % is scaled to controls: 0 for no effect and ±100 for the full control effect
#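 First, compounds were pin-transferred onto 10 nM Pol kappa. After 15 min at room temperature, substrate was added to 50 nM final. Fluorescence was then measured kinetically at 0 and 10 min.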
# Pol iota inh = DNA polymerase iota (human) inhibition | AID 588590 | 1% of 390,000 active | Potency, µM (series often up to 115 µM), inactives show top-dose activity, negative = inhibition, actives largely listed as inhibitors | Pol iota fluorescent replication assay, 10 min; also: potency is read from the fitted curve at half-maximal effect
# Target sequence (Q9UNA4 whole entry, looked up): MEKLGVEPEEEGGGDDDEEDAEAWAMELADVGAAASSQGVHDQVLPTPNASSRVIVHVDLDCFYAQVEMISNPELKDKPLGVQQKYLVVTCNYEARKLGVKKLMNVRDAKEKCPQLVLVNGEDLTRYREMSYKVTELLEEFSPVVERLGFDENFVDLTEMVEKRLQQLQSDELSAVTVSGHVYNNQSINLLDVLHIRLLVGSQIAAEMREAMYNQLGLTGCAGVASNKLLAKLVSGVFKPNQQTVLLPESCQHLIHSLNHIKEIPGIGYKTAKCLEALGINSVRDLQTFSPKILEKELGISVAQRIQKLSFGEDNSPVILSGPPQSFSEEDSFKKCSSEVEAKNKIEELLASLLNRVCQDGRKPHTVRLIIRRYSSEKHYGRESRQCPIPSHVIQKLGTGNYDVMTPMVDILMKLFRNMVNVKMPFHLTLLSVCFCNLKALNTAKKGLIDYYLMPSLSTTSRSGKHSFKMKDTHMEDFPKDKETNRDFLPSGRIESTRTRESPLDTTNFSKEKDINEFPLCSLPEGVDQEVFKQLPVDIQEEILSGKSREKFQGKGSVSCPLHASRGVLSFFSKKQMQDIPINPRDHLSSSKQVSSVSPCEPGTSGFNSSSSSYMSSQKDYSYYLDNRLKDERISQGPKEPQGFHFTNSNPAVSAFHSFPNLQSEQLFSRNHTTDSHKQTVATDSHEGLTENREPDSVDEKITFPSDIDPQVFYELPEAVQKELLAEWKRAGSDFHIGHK
#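 Pol iota at 10 nM preincubated 15 min with compounds at room temperature; reaction started with fluorescent substrate, 50 nM final. Fluorescence read kinetically at 0 and 10 min; buffer-only wells as negative control.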
# Pol beta inh = blocks human DNA polymerase beta activity; Pol beta primer extension/strand displacement, fluorescence kinetic; Potency, µM (top dose mostly 114 µM), inactives show top-dose activity change, negative = inhibition, actives largely listed as inhibitors; 1.3% of 340,000 active; AID 485314; also: potency is read from the fitted curve at half-maximal effect; % is scaled to controls: 0 for no effect and ±100 for the full control effect
#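 Pol beta (10 nM) was preincubated with compound for 15 min at room temperature. The reaction was then started with 50 nM substrate and read immediately and after a further 10 min at room temperature.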
# * = called active by the depositor; u = inconclusive; x = no result given; ! = repeats disagree; [ ] = remark or other dose. Compounds with a hit are over-represented: about 2.8% of the library has one in this group of screens. Unless noted, calls follow the shape of the dose curve; as a rule, active = well fitted inhibition curve with a large enough effect; inconclusive = small, poorly fitted or top-dose-only effect, or another doubt; inactive = no such curve, though single readings can be large or run the other way.
SMILES,PI5P4K alpha inh,Pol eta inh,PI4K2A block,Pol kappa inh,Pol iota inh,Pol beta inh
O=C(O)CCC(=O)N1N=C(c2ccco2)CC1c1ccco1 (stereo not drawn),1,u,-6,u,50µM*,9%
Nc1c(O)ccc2c1C(=O)c1ccccc1C2=O,-57*,u,-23,79µM*,u,50µM*
C[C@@H]1C(=O)O[C@H]2[C@H](O)[C@@]34[C@H]5CC(C(C)(C)C)[C@]36[C@H](OC(=O)[C@H]6O)O[C@]4(C(=O)O5)[C@@]12O (stereo partly drawn),x,x,x,-17%[60.1 µM],x,x
COc1cc(Cl)c(C)cc1NC(=O)CSc1nc2c(c(=O)[nH]1)CCCC2,x,x,-1,-4%,28%,5%
O=C(CSc1nnc(Cc2csc(Nc3cccc(Cl)c3)n2)o1)N1CCc2ccccc21,-25,u,-12,-28%,79µM*,1%
CC[C@]1(O)C[C@@H]2CN(CCc3c([nH]c4ccccc34)[C@](C(=O)OC)(c3cc4c(cc3OC)N(C)[C@H]3[C@](O)(C(=O)OC)[C@@H](C(=O)OC)[C@@]5(CC)C=CCN6CC[C@@]43[C@@H]65)C2)C1,x,x,x,-10%[19.4 µM],x,x
O=C(CCc1ccc(O)c(O)c1)N/N=C/c1ccc2c(c1)OCO2,-21,0%,-2,u,79µM*,71µM*
CC(=O)c1c(C)nc(-c2ccc(Cl)cc2)nc1N=CN(C)C,1,-15%,5,-16%,-1%,35µM*
Cc1[nH][nH]c(=O)c1C(c1c(C)[nH][nH]c1=O)c1cn(C)c2ccccc12,-2,-18%,u,-7%,2.5µM*,0%
COc1ccc2cc(C(=O)Nc3ccc(S(N)(=O)=O)cc3)sc(=O)c2c1OC,6,-12%,-1,-12%,-40%,u
C=C(C)CN(CC)c1nc(N)c2c(N)nc3c(c2c1C#N)CC(=O)N3C12CC3CC(CC(C3)C1)C2,-87*,-10%,u,-30%,14%,6%
CCOc1ccc(S(=O)(=O)c2cn(Cc3ccc(C)cc3)c3ccc(OC)cc3c2=O)cc1,x,-16%,-2,-21%,36%,5%
Cc1cc(C)c2c(CN3CCCC3)cc(=O)oc2c1,6,x,-1,x,x,x
O=C(O)[C@@H](O)[C@H](O)[C@H](O)[C@@H](O)C(=O)O,x,x,-1,x,x,x
O=C(CN1C(=O)CSc2ccc(S(=O)(=O)N3CCCCC3)cc21)NCc1ccc(F)cc1Cl,x,-14%,4,-2%[60.1 µM],-18%,1%
O=C1Nc2cc(Cl)ccc2Oc2ccccc21,x,x,-1,x,x,x
COC1=C(OC)C(=O)C(CCCCCCCCCCO)=C(C)C1=O,x,x,2,-11%[60.1 µM],x,-14%
Cc1c(Cl)c(=O)oc2cc(OCC(=O)N3CCCC(C)C3)ccc12 (stereo not drawn),-1,-10%,-3,4%,8%,x
COC(=O)CNC(=O)CNC1(C(=O)NCCc2c[nH]c3ccccc23)CCCCC1,x,x,0,x,x,x
Cc1nn(CC(=O)NCc2cccc(Br)c2)c(=O)c2c1sc1ccccc12,x,-10%,-2,-4%,7%,6.3µM*
O=C(N/N=C/c1ccc(Cl)cc1)c1ccc2c(c1)OCO2,0,7%,-5,-6%,79µM*,35µM*
C=CC[n+]1cccc2cccc(O)c21,x,x,x,3%,13µM*,x
COc1ccc([C@H]2CC(=O)C=C(c3ccc(SC)cc3)C2)cc1,1,-14%,-1,9%,89µM*,x
COC(=O)CCC/C=C1/SCC(NC(=O)c2ccccc2)C1=O (stereo not drawn),-27,u,-14,-14%,45µM*,2%
NS(=O)(=O)Nc1ccccc1Br,x,x,x,6%,7%,x
SMILES,PI5P4K alpha inh,Pol eta inh,PI4K2A block,Pol kappa inh,Pol iota inh,Pol beta inh
COc1ccccc1NS(=O)(=O)c1ccc(C(=O)NCC(c2ccccc2OC)N2CCCC2)cc1 (stereo not drawn),-5,-18%,1,7%,12%,x
CCOC(=O)c1cc(-c2ccco2)nc2c1c(C)nn2-c1cccc(Cl)c1,-7,u,-7,-5%,9%,28µM*
COc1ccc(/C=N\NC(=O)c2cc3c(ccc4ccccc43)o2)cc1O,-6,50µM*,-4,-18%,28µM*,-20%
CC(=O)Oc1cc(OC(C)=O)c2c(=O)cc(-c3ccc(OC(C)=O)c(OC(C)=O)c3)oc2c1,x,x,x,8.9µM*,x,x
Cc1ccccc1NC(=O)CSc1cn(CC(=O)N(C(C)C)C(C)C)c2ccccc12,x,-11%,-1,-11%,18%,-21%
NC1=C(Cl)C(=O)c2ccccc2C1=O,-56*,-7%,-9,-16%,-6%,x
CCOC(=O)c1ccc(N2CSC3=C(C#N)C(c4cccs4)CC(=O)N3C2)cc1 (stereo not drawn),-70*,-3%,-3,-14%,-7%,0%
CCOc1ccc(CNC(=O)Cn2nc(C)c3sc4ccccc4c3c2=O)cc1,x,-12%,1,-12%,13%,89µM*
O=c1ccc(C(F)(F)F)cn1Cc1cc(=O)n2cc(Br)ccc2n1,u,-2%,-7,u,u,13µM*
O=C(NCC(=O)N1CCN(c2ccccc2O)CC1)c1ccc2c(c1)OCO2,-21,u,-13,-12%,50µM*,u
NNC(=S)Nc1cccc(-c2n[nH]c(=S)o2)c1,-76*,79µM*,0,-30%,-12%,u
CCOC(=O)C1=C(CSc2nc(CC)c(C)cc2C#N)OC(N)=C(C#N)C1c1ccc(OC)cc1 (stereo not drawn),-13,-23%,-6,-11%,u,1%
Cc1ccc(N2CCC3CC2c2cc(-c4ccc(C(F)(F)F)cc4)ccc23)cc1 (stereo not drawn),4,-29%,2,x,x,x
CCc1ccc(O)c(N=Cc2cccc(C)c2O)c1,x,5%,8,-4%,6%,u
Cc1ccccc1C(=O)Nc1ccc(C(=O)N/N=C/c2ccc(F)cc2)cc1,-7,4%,5,-13%,-6%,40µM*
O=c1cc(-c2ccc(Cl)cc2)[nH][nH]1,x,-4%,-23,-3%,1.6µM*,-15%
CCc1ccc(NC(=O)C2CCCN2S(=O)(=O)c2ccc3c(c2)CCCC(=O)N3)cc1 (stereo not drawn),x,-8%,5,-10%,-7%,-20%
Cc1ccc(NC(=O)CCCn2nc(C)c3sc4ccccc4c3c2=O)c(Cl)c1,x,-12%,-2,-8%,26%,10%
COc1ccc(C(C)=O)cc1COC(=O)c1ccc(N)c([N+](=O)[O-])c1,-11,-16%,-12,-4%,32µM*,-6%
CCOC(=O)c1c(C)[nH]c(C)c1S(=O)(=O)N1CCCC(C(=O)Nc2cc(C)ccc2C)C1 (stereo not drawn),x,-22%,1,0%,33%,-2%
Cc1cccc(C(=O)Nc2c(-c3ccc(C(F)(F)F)cc3)nc3ncccn23)c1,x,x,-3,x,x,x

# Bioassay records: PubChem, National Center for Advancing Translational Sciences (NCATS)
